Rango-impB inh = qHTS Assay for Inhibitors of Rango (Ran-regulated importin-beta cargo) - Importin beta complex formation; Potency, µM (highest dose often 92.2 µM), for the others: at the highest dose inhibition of complex formation; Rango CFP/YFP FRET sensor + importin beta, 45 min; actives 0.031% (n = 340,000);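 note: potency is the fitted concentration of half-maximal effect; 0% = DMSO wells and 100% = buffer wells lacking importin beta; nearly all actives have a fitted effect of over 15% in size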
Target sequence (Q14974 whole entry, looked up): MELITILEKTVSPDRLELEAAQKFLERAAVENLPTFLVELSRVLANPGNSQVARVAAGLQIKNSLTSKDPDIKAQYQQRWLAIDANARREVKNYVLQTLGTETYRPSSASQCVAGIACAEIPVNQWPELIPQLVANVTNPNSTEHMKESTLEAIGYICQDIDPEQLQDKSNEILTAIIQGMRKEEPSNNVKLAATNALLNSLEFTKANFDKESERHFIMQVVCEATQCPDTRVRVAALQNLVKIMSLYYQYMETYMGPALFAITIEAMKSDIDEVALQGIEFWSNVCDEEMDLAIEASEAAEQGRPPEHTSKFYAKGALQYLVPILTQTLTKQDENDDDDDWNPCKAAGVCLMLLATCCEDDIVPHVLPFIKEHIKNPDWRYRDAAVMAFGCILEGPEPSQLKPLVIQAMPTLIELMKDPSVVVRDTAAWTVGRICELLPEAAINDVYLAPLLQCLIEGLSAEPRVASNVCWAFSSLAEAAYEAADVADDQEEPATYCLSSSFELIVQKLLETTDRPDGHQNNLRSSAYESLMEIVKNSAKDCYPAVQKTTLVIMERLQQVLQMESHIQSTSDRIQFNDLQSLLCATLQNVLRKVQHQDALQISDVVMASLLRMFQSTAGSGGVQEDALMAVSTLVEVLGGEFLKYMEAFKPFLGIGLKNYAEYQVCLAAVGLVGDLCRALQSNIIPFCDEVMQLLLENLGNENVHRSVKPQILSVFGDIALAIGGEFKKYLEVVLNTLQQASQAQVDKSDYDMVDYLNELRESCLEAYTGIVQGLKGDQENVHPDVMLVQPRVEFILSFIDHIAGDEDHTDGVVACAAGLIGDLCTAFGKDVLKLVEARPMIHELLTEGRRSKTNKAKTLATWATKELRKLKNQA
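Inhibition scored from the CFP 486 nm/YFP 530 nm FRET ratio 45 min after adding 0.125 microM importin beta to 50 nM Rango biosensor preincubated 5 min with compound (room temperature, PBS with DTT, Tween-20, BSA). No-importin wells as positive control.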
Rango release inh = qHTS Assay for Inhibitors of RanGTP induced Rango (Ran-regulated importin-beta cargo) - Importin beta complex dissociation. Snurportin-1 (Homo sapiens) + GTP-binding nuclear protein Ran (Homo sapiens) + Importin …. Biochemical FRET Rango-importin beta, RanGTP-induced dissociation. Potency, µM (series often up to 46.1 µM), without a hit: at the highest dose activity change, negative = inhibition. actives 0.071% (n = 340,000). AID 540253, 2011; note: potency is the fitted concentration of half-maximal effect; % of control where 0% means no effect; nearly all actives have a fitted effect of over 45% in size
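Compounds sat 5 min at room temperature with 0.1 uM Rango biosensor plus 0.25 uM importin beta, then FRET pre-read. RanGTP-RCC1 (0.6 uM Ran, 2mM GTP, 0.2 uM RCC1) added for 45 min, and the CFP/YFP post-read measured blocked complex dissociation.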
TSG101-PTAP inh = qHTS Assay for Iinhibitors of HIV-1 Budding by Blocking the Interaction of PTAP/TSG101. Tumor susceptibility gene 101 protein (Homo sapiens), Q99816. Fluorescence polarization, FITC-PTAP peptide / Tsg101 binding. Potency, µM (highest dose often 115 µM), for inactives: at the top dose activity change, negative = inhibition, actives largely listed as inhibitors. 340,000 tested, under 10 active. AID 493005, 2010; active = well fitted inhibition curve with a large enough effect in the main read-out, with a control signal flat, not every such curve was filed as active; inconclusive = small, poorly fitted or top-dose-only effect, or effect the other way, or a change in a side signal; inactive = no such curve, though single readings can be large or run the other way; note: potency is the fitted concentration of half-maximal effect; % of control where 0% means no effect
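Steps: Tsg101 binding domain dispensed (10 uM final), compounds pinned in DMSO, FITC-labeled PTAP-motif peptide added (50 nM final); after 20 min binding at room temperature, polarization measured.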
MmCpn inh = Inhibitors of TCP-1 ring complex (TRiC) of Methanococcus maripaludis (MmCpn): qHTS | purified Mm-Cpn ATPase, ADP Transcreener TR-FRET | actives 0.031% (n = 330,000) | Chaperonin Mm-Cpn (Methanococcus maripaludis) | AID 504842, 2011 | Potency, µM (titrated, usually from 76.9 µM), inactives show at the top dose activity, negative = inhibition, usual class: inhibitors; active = well fitted inhibition curve with a large enough effect; inconclusive = small, poorly fitted or top-dose-only effect; note: potency is the fitted concentration of half-maximal effect; % is set by controls: 0 for no effect and ±100 for the full control effect; nearly all actives have a fitted effect of over 80% in size
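Inhibition of chaperonin ATP hydrolysis is measured as reduced ADP production, detected by competitive TR-FRET in which signal falls with ADP. Final enzyme 25 nM and ATP 10 uM, reacted 30 min at 37°C.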
D3 antag = qHTS of D3 Dopamine Receptor Antagonist: qHTS. D(3) dopamine receptor (Homo sapiens), P35462. actives 2.5% (n = 360,000). D3R cells, DiscoveRx beta-arrestin luminescence, antagonist mode; active compounds read low. max response, negative = inhibition, %. AID 652054, 2013; in the data active = max response below about -50%; inconclusive = no clear call, values can overlap the other calls; note: % is set by controls: 0 for no effect and ±100 for the full control effect
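Cells plated overnight at 1500 cells/well, then exposed to library compounds with dopamine controls for 90 minutes at 37 degrees C. DiscoveRx reagent added for 30–60 minutes at room temperature; luminescence read, quantitative HTS format.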
D3 ag = qHTS of D3 Dopamine Receptor Agonist: qHTS; D(3) dopamine receptor (Homo sapiens), P35462; D3R DiscoveRx beta-arrestin cells, luminescence, 90 min; max activation, %; actives 0.58% (n = 410,000); AID 652048, 2013; in the data active = max activation above about 30%; note: 0% is about no effect
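Agonist mode: compounds and dopamine controls were applied to plated cells for 90 min at 37 degrees C after an overnight attachment at 1500 cells/well. Luminescent read-out followed 30 - 60 minutes at room temperature with DiscoveRx detection reagent.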
* marks the source's active call; other numbers are inactive results; u = inconclusive; x = not tested or not shown. This is a sample that favours compounds with a hit; in the whole collection about 2.9% have one here. Unless noted, calls come from the whole dose curve.

SMILES | Rango-impB inh | Rango release inh | TSG101-PTAP inh | MmCpn inh | D3 antag | D3 ag
CC1(C)CC(=O)C/C(=N\NC(=S)NCc2ccccc2)C1 | 3% | -12% | -1% | -2% | 7 | 0
CC(C)c1ccc(S(=O)(=O)c2nnn3c2nc(NCc2cccs2)c2sccc23)cc1 | x | x | x | x | x | 9
CCOC(=O)N1CCC(NCCNC(=O)c2ccccc2)CC1 | -2% | 10% | -1% | -1% | -73* | -2
O=C(O)CCCN1C(=O)/C(=C/c2ccc(-c3nc4ccccc4s3)o2)SC1=S | u | u | -12% | 0% | -82* | -1
CC(C)NC(=O)[C@]1(C)CCC[C@@]2(C)C3CC[C@@]4(C)C[C@]3(CCC21)CC4=O (stereo not given in full) | 1% | -10% | -3% | 4% | 6 | 1
Cc1ccc(NC(=O)CN2CCCC2)cc1Br | 0% | -4% | -10% | -27% | -64* | -26
O=C(CSc1nnc(C2CC2)n1C1CC1)c1ccc(Br)s1 | 3% | -16% | -2% | -7% | -65* | 0
CCOC(=O)C1CCCN(Cc2cccc(Cl)c2)C1 (stereo not given) | -3% | -1% | -8% | -2% | -61* | -57
CCOc1ccc(N=Nc2c(=O)[nH]n3c(=O)cc(C)[nH]c23)cc1 | 6% | 40% | -3% | -4% | -16 | -14
CCCOc1cccc(C(=O)Nc2ccc(-c3nc4ccccc4o3)cc2)c1 | x | x | x | x | x | 8
COc1ccc(-c2nnc3ccc(SC)nn23)cc1 | 0% | 2% | x | -22% | -86* | 14
Oc1ccc(CN2CCN(Cc3ccccc3)CC2)c2cccnc12 | 0% | -8% | -1% | 0% | -58* | -16
S=C(NCc1ccc2c(c1)OCO2)NC1CCN(Cc2ccccc2)CC1 | 0% | 0% | -6% | 1% | -60* | -20
Cc1ccc(Cl)cc1N1CCN(C(=O)c2cn(C)c3ccc(S(=O)(=O)N4CCCCC4)cc3c2=O)CC1 | x | x | x | x | x | -3
N#Cc1ccc(OCCOCCNC2CCCC2)cc1 | -2% | 25% | 0% | 0% | -50* | -12
C=C1CCN([C@@H](Cc2ccccc2)C(=O)NCc2ccc(Cl)cc2)S(=O)(=O)c2ccccc21 | 0% | 5% | 1% | x | -56* | -21
Cc1ccc(N(C)C(=O)c2noc3c2CCCCC3)cc1C | x | x | x | x | x | -13
CC(C)C(=O)N1CCC1(C)C(=O)NS(=O)(=O)c1cccs1 (stereo not given) | x | x | x | x | -63* | -9
CCc1ccc(C(=O)NC(C(=O)NCC2CCCO2)C(C)C)cc1 (stereo not given) | -3% | 5% | -11% | 1% | -88* | -20
COc1ccccc1N1CCN(CC(O)COCc2cccs2)CC1 (stereo not given) | 0% | 3% | -1% | -4% | -62* | -3
COCCCNC(=S)N/N=C/c1ccc(O)cc1 | -3% | 32% | -2% | -4% | -29 | 8
FC(F)(F)Oc1ccccc1C(c1nnnn1C1CCCC1)N1CCN(C/C=C/c2ccccc2)CC1 (stereo not given) | x | x | x | x | -97* | -15
Cc1ccc(-n2nnnc2SCC(=O)Nc2ccc(N3CCN(C)CC3)cc2)c(C)c1 | -1% | 1% | 3% | -3% | -11 | -6
CC1=C(C(=O)Nc2ccccc2C)C(c2ccco2)n2ncnc2N1 (stereo not given) | x | x | x | x | x | 2
O=C1C2CCCCN2C(=O)N1CCCCN1CCN(c2cccc(Cl)c2)CC1 (stereo not given) | 1% | 1% | -3% | 0% | -60* | 1
SMILES | Rango-impB inh | Rango release inh | TSG101-PTAP inh | MmCpn inh | D3 antag | D3 ag
COc1cc(-c2c(-c3ccsc3)sc3ccccc23)cc(OC)c1OC | 5% | 28% | 0% | -5% | 38 | 12
c1ccc(-c2c(-c3ccccc3)n(Cc3ccco3)c3ncnc(NCCCn4ccnc4)c23)cc1 | 5% | 1% | -3% | -3% | -95* | 3
CCCCN(CC)CCNC(=O)c1cc2c(-c3ccc(Cl)cc3)nn(C)c2s1 | -1% | 0% | -2% | -3% | -62* | -13
CN(Cc1ccccc1)C(=O)c1ccc(CSc2nc3cccnc3n2Cc2ccccc2F)cc1 | x | x | x | x | x | 0
COC(=O)C1=CN(Cc2ccccc2)C=C(C(=O)OC)C1c1ccc(OC)c(OC)c1 | u | 13µM* | -4% | 1% | -9 | -4
CNC(=O)C1Cc2c(-c3ccc(Cl)cc3)ccnc2O1 (stereo not given) | x | x | x | x | -57* | -6
c1ccc2c(-c3c[nH]c4ccccc34)c3ccccc3nc2c1 | u | u | -5% | 1% | -53* | -4
OC(COCC1COc2ccccc2O1)CN1CCN(c2ccccc2F)CC1 (stereo not given) | -1% | u | -6% | 3% | u | 26
CC[C@H]1OC(=O)[C@H](C)[C@@H](O[C@H]2C[C@@](C)(OC)[C@@H](O)[C@H](C)O2)[C@H](C)[C@@H](O[C@@H]2O[C@H](C)C[C@H](N(C)C)[C@H]2O)[C@](C)(O)C[C@@H](C)/C(=N\OCOCCOC)[C@H](C)[C@@H](O)[C@]1(C)O | x | x | x | x | x | 5
CC(C)c1ccc(NC(=O)Nc2nc(C(N)c3ccccc3)cs2)cc1 (stereo not given) | x | x | x | x | 24 | 1
COc1ccc(CN(C)C(=O)c2ccc(COc3ccccc3)cc2)c(OC)c1 | 3% | 2% | -3% | 2% | -5 | -16
CC(C(=O)Nc1ccc(S(=O)(=O)N2CCCC2)cc1)N1CCc2ccccc2C1 (stereo not given) | -1% | 10% | 0% | 0% | u | -1
O=C(/C=C/c1ccc(Cl)cc1)N1CCC(c2nc3ccccc3o2)CC1 | x | x | x | x | x | 9
CC(=O)c1ccc2c(c1)N(Cc1ccc3ccccc3c1)C(=O)C(C)S2 (stereo not given) | x | x | x | x | -75* | -6
